Records with an inconclusive call do not appear. Activity calls are given as the source filed them. Unless noted, the call rests on the fitted dose curve; in most records, active means well fitted curve in the direction sought with a large enough effect in the repeat runs; inconclusive means weak or mixed curves; inactive means no such curve, though single readings can be large; an effect the other way counts as inactive or inconclusive.
How the values were obtained:
[1] = qHTS assay to identify small molecule antagonists of the glucocorticoid receptor (GR) signaling pathway - cell viability counter screen (AID 720693); further: nearly all actives have a fitted effect of over 55% in size
[2] = qHTS assay for identifying genotoxic compounds that show differential cytotoxicity against isogenic chicken DT40 cell lines with known DNA damage response pathways - wild type cell line (AID 743012); further: nearly all actives have a fitted effect of over 60% in size; further: potency means the concentration at half of the fitted maximal effect
Outline: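 First, wild type DT40 cells were plated at 300 per well and equilibrated about 0.5 h at 37 C/5% CO2. Next, compounds in DMSO were added and exposure lasted 40 h. Finally, CellTiter-Glo was added for 30 min at room temperature and luminescence recorded.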

[3] = qHTS assay for identifying genotoxic compounds that show differential cytotoxicity against isogenic chicken DT40 cell lines with known DNA damage response pathways - Rev3 mutant cell line (AID 743014); further: nearly all actives have a fitted effect of over 55% in size; further: potency means the concentration at half of the fitted maximal effect
[4] = qHTS assay for identifying genotoxic compounds that show differential cytotoxicity against isogenic chicken DT40 cell lines with known DNA damage response pathways - Rad54/Ku70 mutant cell line (AID 743015); further: nearly all actives have a fitted effect of over 60% in size; further: potency means the concentration at half of the fitted maximal effect
[5] = qHTS assay to identify small molecule antagonists of the androgen receptor (AR) signaling pathway - cell viability counter screen (AID 743033; further: nearly all actives have a fitted effect of over 45% in size)
[6] = qHTS assay to identify small molecule antagonists of the androgen receptor (AR) signaling pathway using the MDA cell line - cell viability counter screen (AID 743041; further: nearly all actives have a fitted effect of over 45% in size; further: potency means the concentration at half of the fitted maximal effect)
Outline: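 Viability counter screen run alongside the AR antagonist reporter: cells seeded 5 h before compound, R1881 added, 16 h incubation at 37C without CO2, fluorescent CellTiter-Fluor signal quantified.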

[7] = qHTS assay to identify small molecule antagonists of the thyroid receptor (TR) signaling pathway (AID 743065); further: nearly all actives have a fitted effect of over 55% in size; further: potency means the concentration at half of the fitted maximal effect
Outline: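 GH3.TRE-Luc rat pituitary cells carrying two TR response elements driving luciferase were plated for 4 h, given compound plus 1 nM T3 (final), and incubated 23.5 h at 37 C. ONE-Glo luminescence measured reporter inhibition; CellTiter-Fluor fluorescence tracked cytotoxicity.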

[8] = target: Estrogen receptor (Homo sapiens) (UniProt P03372); assay: qHTS assay to identify small molecule antagonists of the estrogen receptor alpha (ER-alpha) signaling pathway (AID 743069; active means well fitted curve in the direction sought with a large enough effect in the signal ratio in the repeat runs, not every such curve was filed as active; the % refers to the signal ratio)
Outline: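 Estradiol-stimulated ER-alpha-UAS-bla HEK293 cells, 18 hr compound exposure at 37C. LiveBLAzer B/G substrate, 2 hr RT, fluorescence read.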

[9] = qHTS assay to identify small molecule antagonists of the estrogen receptor alpha (ER-alpha) signaling pathway - cell viability counter screen (AID 743074; calls by dose curve;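 further: HEK293 cells carrying ER-alpha-UAS-bla reporter stimulated with 17beta-estradiol; nearly all actives have a fitted effect of over 45% in size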)
[10] = target: Estrogen receptor (Homo sapiens) (UniProt P03372); assay: qHTS assay to identify small molecule agonists of the estrogen receptor alpha (ER-alpha) signaling pathway (AID 743075; calls by dose curve;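 further: HEK293 GripTite cells with ER-alpha and UAS-driven beta-lactamase reporter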)
Aromatase (Homo sapiens) = Aromatase (Homo sapiens) (UniProt P11511); assay: qHTS assay to identify aromatase inhibitors (AID 743083); further: nearly all actives have a fitted effect of over 55% in size; further: potency means the concentration at half of the fitted maximal effect
[11] = system: thyroid hormone receptor (rat, GH3 cells); assay: qHTS assay to identify small molecule agonists of the thyroid receptor (TR) signaling pathway (AID 743066; calls by dose curve)
[12] = target: Estrogen receptor (Homo sapiens) (UniProt P03372); assay: qHTS assay to identify small molecule agonists of the estrogen receptor alpha (ER-alpha) signaling pathway using the BG1 cell line (AID 743079); further: nearly all actives have a fitted effect of over 20% in size
[13] = qHTS assay to identify small molecule antagonists of the estrogen receptor alpha (ER-alpha) signaling pathway using the BG1 cell line (AID 743080; calls by dose curve;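 further: BG1 cells stimulated with 17beta-estradiol alongside compound; series mostly up to about 70 µM; nearly all actives have a fitted effect of over 25% in size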)
Outline: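 Endogenous full-length ER-alpha in BG1-Luc-4E2 cells drives a stably integrated 4×ERE luciferase gene; compounds were tested against 17beta-estradiol over 21.5 h, with luminescence and multiplexed viability fluorescence recorded.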

[14] = qHTS assay to identify small molecule antagonists of the estrogen receptor alpha (ER-alpha) signaling pathway using the BG1 cell line - cell viability counter screen (AID 743081);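 further: compound given together with 17beta-estradiol as the ER stimulus; series mostly up to about 70 µM; nearly all actives have a fitted effect of over 45% in size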
[15] = target: Androgen receptor (Homo sapiens) (UniProt P10275); assay: qHTS assay to identify small molecule antagonists of the androgen receptor (AR) signaling pathway (AID 743035; active means well fitted inhibition curve with a large enough effect in the signal ratio in the repeat runs, not every such curve was filed as active; the % refers to the signal ratio)
Outline: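 Beta-lactamase FRET read (2 h RT incubation with LiveBLAzer B/G) following 16 h of compound plus R1881 treatment of AR-UAS-bla HEK293 cells, which had been pre-incubated 4 h at 37C.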

[16] = target: Androgen receptor (Homo sapiens) (UniProt P10275); assay: qHTS assay to identify small molecule agonists of the androgen receptor (AR) signaling pathway (AID 743036; active means well fitted activation curve with a large enough effect in the signal ratio in the repeat runs, with a control signal flat, not every such curve was filed as active; the % refers to the signal ratio)
Outline: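 Following a 4 h settling period, AR-UAS-bla HEK293 cells were dosed with compounds for 16 h at 37C. A 2 h room-temperature incubation with LiveBLAzer B/G FRET substrate preceded the fluorescence measurement.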

[17] = target: Androgen receptor (Homo sapiens) (UniProt P10275); assay: qHTS assay to identify small molecule agonists of the androgen receptor (AR) signaling pathway using the MDA cell line (AID 743040; further: nearly all actives have a fitted effect of over 20% in size)
Outline: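 Luminescence from ONE-Glo, read after 30 min at room temperature, reflects MMTV-driven luciferase in MDA-kb2 cells (AR- and GR-responsive). Treatment lasted 16 h at 37C, 0% CO2.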

[18] = target: Androgen receptor (Homo sapiens) (UniProt P10275); assay: qHTS assay to identify small molecule antagonists of the androgen receptor (AR) signaling pathway using the MDA cell line (AID 743042; further: nearly all actives have a fitted effect of over 55% in size)
Outline: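 MDA-kb2 cells (human breast carcinoma, stably carrying an MMTV-luciferase reporter responsive to AR and GR) were plated at 3,000 cells/well and preincubated 5 hr at 37C, then given compound plus R1881 agonist for 16 h. ONE-Glo luminescence was read.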

[19] = qHTS assay to identify small molecule antagonists of the thyroid receptor (TR) signaling pathway - cell viability counter screen (AID 743064); further: nearly all actives have a fitted effect of over 50% in size
Outline: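 CellTiter-Fluor readout, 30 min at 37 °C/5% CO2, following 23.5 h incubation of GH3.TRE-Luc cells with test compound and 1 nM T3 (final).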

Measured: Potency

Estrogen receptor (Homo sapiens), sequence (P03372 whole entry, looked up): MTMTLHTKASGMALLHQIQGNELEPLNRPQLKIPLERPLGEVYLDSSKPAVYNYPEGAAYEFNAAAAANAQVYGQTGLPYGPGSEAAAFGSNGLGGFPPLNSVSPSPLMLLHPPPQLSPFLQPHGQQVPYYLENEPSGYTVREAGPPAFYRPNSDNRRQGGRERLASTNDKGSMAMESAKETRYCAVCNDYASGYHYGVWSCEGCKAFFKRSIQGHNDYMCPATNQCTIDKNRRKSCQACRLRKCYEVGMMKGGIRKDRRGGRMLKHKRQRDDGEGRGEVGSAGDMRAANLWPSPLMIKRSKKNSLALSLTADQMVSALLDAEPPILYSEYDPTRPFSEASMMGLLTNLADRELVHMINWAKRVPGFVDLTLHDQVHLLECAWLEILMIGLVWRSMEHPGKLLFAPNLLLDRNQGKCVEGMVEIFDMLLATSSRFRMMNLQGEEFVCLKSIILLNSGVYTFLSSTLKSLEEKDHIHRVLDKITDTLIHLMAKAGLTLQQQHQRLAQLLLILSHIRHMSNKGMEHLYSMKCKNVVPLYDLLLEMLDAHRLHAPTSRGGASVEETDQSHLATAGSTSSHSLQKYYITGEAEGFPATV
Androgen receptor (Homo sapiens), sequence (P10275 whole entry, looked up): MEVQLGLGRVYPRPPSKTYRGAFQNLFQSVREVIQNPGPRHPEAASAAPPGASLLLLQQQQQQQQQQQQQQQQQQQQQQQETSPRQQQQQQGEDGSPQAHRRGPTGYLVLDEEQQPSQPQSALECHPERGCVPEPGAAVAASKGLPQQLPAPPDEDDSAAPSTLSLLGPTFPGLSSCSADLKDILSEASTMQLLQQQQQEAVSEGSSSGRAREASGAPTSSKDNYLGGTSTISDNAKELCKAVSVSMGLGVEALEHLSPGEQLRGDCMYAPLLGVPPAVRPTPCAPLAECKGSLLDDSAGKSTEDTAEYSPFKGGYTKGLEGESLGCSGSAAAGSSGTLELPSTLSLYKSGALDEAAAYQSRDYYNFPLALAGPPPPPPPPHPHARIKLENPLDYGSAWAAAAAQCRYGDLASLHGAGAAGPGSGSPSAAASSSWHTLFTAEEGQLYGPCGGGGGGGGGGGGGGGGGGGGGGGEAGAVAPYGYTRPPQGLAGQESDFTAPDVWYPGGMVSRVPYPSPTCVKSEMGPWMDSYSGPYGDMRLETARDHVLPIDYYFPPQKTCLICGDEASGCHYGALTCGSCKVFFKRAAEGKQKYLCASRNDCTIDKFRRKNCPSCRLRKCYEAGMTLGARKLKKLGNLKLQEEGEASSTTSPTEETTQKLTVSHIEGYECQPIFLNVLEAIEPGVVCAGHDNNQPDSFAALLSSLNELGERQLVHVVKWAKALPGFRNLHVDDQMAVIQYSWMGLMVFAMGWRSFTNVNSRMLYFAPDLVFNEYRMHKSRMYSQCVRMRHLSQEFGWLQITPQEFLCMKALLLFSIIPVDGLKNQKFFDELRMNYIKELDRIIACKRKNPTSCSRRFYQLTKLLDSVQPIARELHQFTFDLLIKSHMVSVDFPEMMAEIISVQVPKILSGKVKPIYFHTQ
Aromatase (Homo sapiens), sequence (P11511 whole entry, looked up): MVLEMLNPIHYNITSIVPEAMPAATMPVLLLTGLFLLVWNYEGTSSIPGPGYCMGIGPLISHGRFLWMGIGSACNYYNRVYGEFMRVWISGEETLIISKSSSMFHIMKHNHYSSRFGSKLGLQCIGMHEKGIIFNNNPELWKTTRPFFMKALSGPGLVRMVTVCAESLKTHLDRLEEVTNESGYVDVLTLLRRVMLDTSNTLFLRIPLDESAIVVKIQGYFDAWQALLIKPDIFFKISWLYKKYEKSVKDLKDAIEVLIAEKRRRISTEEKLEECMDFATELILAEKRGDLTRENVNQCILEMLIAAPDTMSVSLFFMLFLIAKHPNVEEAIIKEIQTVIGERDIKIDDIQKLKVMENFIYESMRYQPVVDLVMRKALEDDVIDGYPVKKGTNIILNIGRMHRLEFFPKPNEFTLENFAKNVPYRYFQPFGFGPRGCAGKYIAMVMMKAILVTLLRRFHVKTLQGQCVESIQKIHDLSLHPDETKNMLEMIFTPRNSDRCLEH

CC[C@H]1CC[C@H](NCc2cc3c(cc2OC)[C@H]2C[C@H]2C(=O)N3C)[C@H](c2ccccc2)N1
inactive: [1] | [5] | [8] | [9] | [10]
active: [2] 6.86 µM | [3] 4.86 µM | [4] 4.86 µM | [6] 68.6 µM | [7] 19.3 µM | Aromatase (Homo sapiens) 68.6 µM

C=Cc1ccccc1
not listed: [15] | [16] | [17] | [18] | [19]
inactive: all other assays above

CO[C@@]1(NC(=O)CSCC#N)C(=O)N2C(C(=O)O)=C(CSc3nnnn3C)CS[C@@H]21
not listed: [15] | [16] | [17] | [18] | [19]
inactive: all other assays above

CCCC1CCC(=O)O1 (stereo not given)
inactive: [1] | [2] | [3] | [4] | [5] | [6] | [7] | [11] | [9] | [14] | Aromatase (Homo sapiens)

CNCCC(Oc1ccccc1OC)c1ccccc1 (stereo not given)
active: [2] 26.6 µM
not listed: [7] | [15] | [16] | [17] | [18] | [19]
inactive: all other assays above

Cc1ccc(C(C)C)cc1O
inactive: [1] | [2] | [3] | [4] | [5] | [6] | [11] | [9] | [14] | Aromatase (Homo sapiens)

N#Cc1ccc(C(c2ccc(C#N)cc2)n2cncn2)cc1
not listed: [5] | Aromatase (Homo sapiens)
inactive: all other assays above

Cc1ccc(C=O)s1
inactive: [1] | [2] | [3] | [4] | [5] | [6] | [7] | [11] | [9] | [14] | Aromatase (Homo sapiens)

Nc1ccc(Oc2ccc(N)c(N)c2)cc1
active: [2] 15.4 µM | [3] 7.7 µM | [4] 13.7 µM
inactive: [1] | [5] | [11] | [9] | [10] | [14]

Cc1c(-c2ccccc2)oc2c(C(=O)OCCN3CCCCC3)cccc2c1=O
not listed: Aromatase (Homo sapiens) | [15] | [16] | [17] | [18] | [19]
inactive: all other assays above

O=C(O)C(=O)Cc1c[nH]c2ccccc12
not listed: [7] | [11] | [13] | [15] | [16] | [17] | [18]
inactive: all other assays above

CCCCCCC
not listed: [7] | [11] | [15] | [16] | [17] | [18]
inactive: all other assays above

NS(=O)(=O)c1cc(-c2nn[nH]n2)c(NCc2cccs2)cc1Cl
not listed: [15] | [16] | [17] | [18] | [19]
inactive: all other assays above

CCC/C=C/CO
not listed: [7] | [8] | Aromatase (Homo sapiens) | [15] | [16] | [17] | [18] | [19]
inactive: all other assays above

ClC(Cl)Cl
inactive: [1] | [2] | [3] | [4] | [5] | [6] | [7] | [11] | [9] | [14] | Aromatase (Homo sapiens)

Clc1cccc(-c2cc(Cl)cc(Cl)c2)c1
not listed: [10] | [15] | [16] | [17] | [18] | [19]
inactive: all other assays above

O=C(O[C@@H](C(=O)O)[C@@H](OC(=O)c1ccccc1)C(=O)O)c1ccccc1
not listed: [7] | [11] | [15] | [16] | [17] | [18]
inactive: all other assays above

CCC(=O)Nc1ccc(O)cc1
not listed: [15] | [16] | [17] | [18] | [19]
inactive: all other assays above

C=CCCCCCCCCO
not listed: [7] | [15] | [16] | [17] | [18] | [19]
inactive: all other assays above

O=C1CCCCC1C1CCCCC1 (stereo not given)
not listed: [15] | [16] | [17] | [18] | [19]
inactive: all other assays above
